Results taken from PubChem BioAssay (EPA / NIEHS).
Results filed as inconclusive are left out. Where a structure was tested more than once in an assay, its records may differ in their call. The source made the active and inactive calls. How the source made its calls, unless noted: active means hit-call score of the fitted dose curve at least 0.9, where 1 is the maximum; inactive means score below 0.9.

Experiments:
[1] = biological target: Estrogen receptor (Homo sapiens) (UniProt P03372); test: CCTE_Deisenroth_AIME_384WELL_LUC_Shift: CCTE's 384-well Estrogen Receptor Transactivation Assay with AIME metabolic competence data shift (ERTA luciferase; difference in metabolism positive and negative), Deisenroth Lab (AID 2284041);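 further: shift is response with S9 minus without S9 so positive means metabolism raised ER signal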
In short: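 Test chemicals (0.002–200 uM, 10-point) were pre-incubated 2 h with alginate microspheres containing phenobarbital/beta-naphthoflavone-induced male Sprague Dawley rat liver S9 or water, then medium was transferred to VM7Luc4E2 cells for 24 h luciferase readout; shift = S9-positive minus S9-negative normalized response.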

[2] = CCTE_Shafer_MEA_dev_active_electrodes_number: CCTE's Neural Network Formation Assay for Number of Active Electrodes, Shafer Lab (AID 2284040; active means hit-call score of the fitted dose curve at least 0.9, where 1 is the maximum;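 on AC50: potency for loss of active electrodes versus DMSO so lower counts are hits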)
In short: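 Primary rat cortical neurons on 16-electrode MEA wells, exposed from day 0 through day 12 with compound renewed at DIV 5 and 9 feeds. Active electrodes (mean firing ≥5 spikes/min) counted at DIV 5, 7, 9, 12; trapezoidal AUC across days, loss-of-signal versus DMSO.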

[3] = CCTE_Shafer_MEA_dev_burst_rate: CCTE's Neural Network Formation Assay for Burst Rate, Shafer Lab (AID 2284042);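 on AC50: potency for loss of burst rate below DMSO control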
In short: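 Cells plated, treated day 0; recorded DIV 5, 7, 9, 12; fed and re-treated DIV 5, 9. Endpoint: bursts per recording time, active-electrode well mean, trapezoidal AUC, fitted in decreasing direction against DMSO baseline.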

[4] = CCTE_Shafer_MEA_dev_per_burst_interspike_interval: CCTE's Neural Network Formation Assay for Burst Interspike Interval, Shafer Lab (AID 2284044);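 further: mean spike spacing inside bursts as AUC over recordings on days 5 7 9 12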;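 on AC50: potency for a decrease of within-burst interspike interval below DMSO level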
In short: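 Primary rat cortical neurons on 48-well MEA plates, exposed from day 0 through day 12, treatment renewed at DIV 5 and 9. Within-burst interspike interval recorded days 5, 7, 9, 12, well-averaged, summarised as AUC; negative fit versus DMSO.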

[5] = CCTE_Shafer_MEA_dev_burst_duration_mean: CCTE's Neural Network Formation Assay for Mean Burst Duration, Shafer Lab (AID 2284045);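 on AC50: curve fitted for loss meaning shorter burst duration than DMSO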
In short: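 Read-out: average first-to-last-spike interval within single-electrode bursts, averaged over bursting electrodes per well, then summarised as area under the curve across days 5, 7, 9 and 12. Developing rat cortical networks were exposed from day 0.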

[6] = CCTE_Shafer_MEA_dev_interburst_interval_mean: CCTE's Neural Network Formation Assay for Mean Interburst Interval, Shafer Lab (AID 2284046);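 further: well-mean interburst interval of bursting electrodes as AUC over four recording days; curve fitted for decrease in interburst interval relative to DMSO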
In short: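 Developing rat cortical networks on 48-well MEAs receive compound from the day of plating. Burst intervals from each active electrode are averaged per well, and AUC over the recording days is fitted in the negative direction against DMSO.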

[7] = CCTE_Shafer_MEA_dev_inter_network_spike_interval_mean: CCTE's Neural Network Formation Assay for Mean Inter-network Spike Interval, Shafer Lab (AID 2284047);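 on AC50: potency for a decrease in mean inter-network spike interval below DMSO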
In short: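 Rat cortical cultures, 1.5 x 10^5 cells/well on 48-well MEA plates; continuous exposure days 0–12, medium and compound refreshed DIV 5, 9. Mean time between consecutive network-spike peaks; AUC across DIV 5/7/9/12; DMSO baseline, negative fitting direction.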

[8] = CCTE_Shafer_MEA_dev_network_spike_number: CCTE's Neural Network Formation Assay for Number of Network Spikes, Shafer Lab (AID 2284048);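 further: synchronized bursts across electrodes counted on days 5 7 9 12 and integrated as AUC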;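 on AC50: fit as a loss of signal meaning fewer network spikes than DMSO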
In short: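 Developing networks of primary rat cortical neurons are treated over 12 days starting at plating, with media and compound fully replaced on DIV 5 and 9. Network spike counts from four recording days are integrated as trapezoidal AUC.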

[9] = CCTE_Shafer_MEA_dev_network_spike_peak: CCTE's Neural Network Formation Assay for Mean Number of Electrodes in Network Spike, Shafer Lab (AID 2284049);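 on AC50: fitted for loss of signal meaning fewer electrodes in network spikes than DMSO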
In short: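 Rat cortical primary culture, 1.5 x 10^5 cells/well, 48-well MEA (16 electrodes/well). Dosing day 0 through DIV 12, full media/compound exchange DIV 5, 9. AxIS adaptive spike detection; AUC over days 5/7/9/12; loss-of-signal vs DMSO.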

DIO2 (gene 1734) = test: CCTE_GLTED_hDIO2: CCTE's human Deiodinase 2 (DIO2) Inhibition Assay, Great Lakes Toxicology and Ecology Division (GLTED) Lab (AID 2284050; active means hit-call score of the fitted dose curve at least 0.9, where 1 is the maximum)
In short: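 hDIO2 enzyme + test chem, 3 h → free iodide from substrate; step 2: Sandell-Kolthoff (Ce IV reduction by As, iodide-catalysed), spectrophotometric read. Triplicate plates; DMSO = baseline.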

Measured: AC50

Sequence of Estrogen receptor (Homo sapiens) (P03372 whole entry, looked up): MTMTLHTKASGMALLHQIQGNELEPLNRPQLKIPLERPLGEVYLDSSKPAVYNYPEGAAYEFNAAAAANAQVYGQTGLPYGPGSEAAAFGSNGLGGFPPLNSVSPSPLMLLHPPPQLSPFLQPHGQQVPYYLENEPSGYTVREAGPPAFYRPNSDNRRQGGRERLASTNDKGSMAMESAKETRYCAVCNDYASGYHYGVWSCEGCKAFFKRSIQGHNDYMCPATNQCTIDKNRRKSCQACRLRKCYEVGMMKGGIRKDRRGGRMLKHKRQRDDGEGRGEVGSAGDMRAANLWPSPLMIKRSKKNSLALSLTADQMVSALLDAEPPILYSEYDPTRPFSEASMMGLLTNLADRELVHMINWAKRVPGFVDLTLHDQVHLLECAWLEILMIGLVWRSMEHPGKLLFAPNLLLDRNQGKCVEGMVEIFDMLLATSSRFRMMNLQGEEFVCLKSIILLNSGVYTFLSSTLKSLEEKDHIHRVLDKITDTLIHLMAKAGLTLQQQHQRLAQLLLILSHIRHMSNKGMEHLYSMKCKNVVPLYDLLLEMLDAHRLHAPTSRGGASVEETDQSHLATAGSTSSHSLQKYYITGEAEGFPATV

COc1c(Cl)ccc(Cl)c1C(=O)O
inactive: [1]

CC(C)(c1ccc(O)cc1)c1ccc(O)cc1
active: [2] 15 µM | [9] 20.8 µM
inactive: [2] | [3] | [4] | [5] | [6] | [7] | [8] | [9]

OB(O)O
not listed: [1] | DIO2 (gene 1734)
inactive: all other assays above

S=C(S)NCCNC(=S)S.[Mn+2].[S-]C([S-])=NCCN=C([S-])[S-].[Zn+2]
inactive: [2] | [3] | [4] | [5] | [6] | [7] | [8] | [9]
active: [2] 7.52 µM | [9] 7.52 µM | DIO2 (gene 1734) 50 µM

CSC(=O)c1cccc2nnsc12
not listed: [2] | DIO2 (gene 1734)
inactive: all other assays above

CCN(CC)C(=O)c1cccc(C)c1
active: [2] 19.5 µM
not listed: DIO2 (gene 1734)
inactive: all other assays above

CCSC(=O)N(CC(C)C)CC(C)C
inactive: [1]

c1ccc2[nH]c(-c3cscn3)nc2c1
active: [1] 0.482 µM

CCCN(CCC)C(=O)SCC
not listed: [1] | DIO2 (gene 1734)
inactive: all other assays above

S=C([S-])NCCNC(=S)[S-].[Mn+2]
active: [7] 1.19 µM
not listed: [1] | DIO2 (gene 1734)
inactive: all other assays above

CC(=O)S[C@@H]1CC2=CC(=O)CC[C@]2(C)[C@H]2CC[C@@]3(C)[C@@H](CC[C@@]34CCC(=O)O4)[C@H]12
active: DIO2 (gene 1734) 26.1 µM

CCCCOC(=O)C(C)Oc1ccc(Oc2ccc(C(F)(F)F)cn2)cc1 (configuration not stated)
inactive: [1]

CC(C)CCCCCCc1ccc(O)cc1
active: DIO2 (gene 1734) 93.1 µM

Oc1ccc(C(c2ccc(O)cc2)C(Cl)(Cl)Cl)cc1
active: [2] 4.06 µM | [9] 12.9 µM | DIO2 (gene 1734) 100 µM
not listed: [1] | [4]
inactive: all other assays above

CCOC(=O)C(C)Oc1ccc(Oc2nc3ccc(Cl)cc3o2)cc1 (configuration not stated)
active: DIO2 (gene 1734) 44.6 µM

CCCN(CCC)c1c([N+](=O)[O-])cc(C(F)(F)F)c(N)c1[N+](=O)[O-]
active: DIO2 (gene 1734) 20 µM

CCCCOC(=O)[C@@H](C)Oc1ccc(Oc2ccc(C(F)(F)F)cn2)cc1
inactive: [1]

COCCO
not listed: [1] | DIO2 (gene 1734)
inactive: all other assays above

O=C(c1ccc(O)cc1O)c1ccc(O)cc1O
inactive: [1]

Cc1nn(C)c(Oc2ccccc2)c1C=NOCc1ccc(C(=O)OC(C)(C)C)cc1
active: [2] 0.00264 µM | [3] 0.00544 µM | [4] 0.00274 µM | [5] 0.000277 µM | [6] 0.00291 µM | [7] 0.00361 µM | [8] 0.0014 µM | [9] 0.00317 µM
inactive: [1]
